Data reported in PubChem BioAssay (EPA / NIEHS).
Activity calls are given as the source filed them. The calls were made as follows: active = hit-call score of the fitted dose curve at least 0.9, where 1 is the maximum; inactive = score below 0.9.

Key:
Conditions in all cases: mRNA level, 48 h; actives raise or lower the signal
[1] = read-out: Bcl-2 (BID) gene, BID (gene 637); assay: LTEA_HepaRG_BID: Life Technologies and Expression Analysis (LTEA) Assay for Bcl-2 (BID) gene using HepaRG (AID 2283476)
Method in brief: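 Gene expression by qRT-PCR in HepaRG cells after 48 h exposure, duplicate wells, eight half-log concentrations topping at 100 uM in 0.5% DMSO. Normalized to ACTB, GAPDH, POLR2A; bidirectional fitting relative to DMSO.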

Caspase-3 (Homo sapiens) = Caspase-3 (Homo sapiens) (UniProt P42574); assay: LTEA_HepaRG_CASP3: Life Technologies and Expression Analysis (LTEA) Assay for cysteine-aspartic acid protease (CASP3) using HepaRG (AID 2283477)
Caspase-3 (Homo sapiens), sequence (P42574 whole entry, looked up): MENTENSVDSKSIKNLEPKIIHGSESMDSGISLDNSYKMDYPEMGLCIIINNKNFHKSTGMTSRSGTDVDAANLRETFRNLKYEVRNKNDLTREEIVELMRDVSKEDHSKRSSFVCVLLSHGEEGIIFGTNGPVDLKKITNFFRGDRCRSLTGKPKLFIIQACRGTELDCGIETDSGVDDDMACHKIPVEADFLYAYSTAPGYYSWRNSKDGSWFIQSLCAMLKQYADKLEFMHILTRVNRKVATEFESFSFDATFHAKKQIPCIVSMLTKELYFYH
Method in brief: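 Read-out is CASP3 mRNA level by TaqMan qRT-PCR in human HepaRG cells after 48 h chemical exposure. Eight half-log concentrations topping at 100 uM were tested in 0.5% DMSO; gain or loss was fitted relative to DMSO.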

[2] = read-out: Cytochrome P450 (CYP24A1), CYP24A1 (gene 1591); assay: LTEA_HepaRG_CYP24A1: Life Technologies and Expression Analysis (LTEA) Assay for Cytochrome P450 (CYP24A1) using HepaRG (AID 2283478)
Method in brief: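 HepaRG, 48 h chemical exposure, 8-pt half-log CRC from 100 uM, 0.5% DMSO vehicle, duplicates. Endpoint: CYP24A1 mRNA by Fluidigm TaqMan qRT-PCR, normalized ACTB/GAPDH/POLR2A; gain/loss fit vs DMSO.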

[3] = read-out: Cytochrome P450 (CYP1A2), CYP1A2 (gene 1544); assay: LTEA_HepaRG_CYP1A2: Life Technologies and Expression Analysis (LTEA) Assay for Cytochrome P450 (CYP1A2) using HepaRG (AID 2283479)
Method in brief: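 CYP1A2 transcript induction or loss, quantified by Fluidigm qRT-PCR against three housekeeping genes, was fitted bidirectionally against 0.5% DMSO controls. Human HepaRG cells received eight half-log concentrations from 100 uM over 48 h.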

[4] = read-out: cysteine-aspartic acid protease (CASP8), CASP8 (gene 841); assay: LTEA_HepaRG_CASP8: Life Technologies and Expression Analysis (LTEA) Assay for cysteine-aspartic acid protease (CASP8) using HepaRG (AID 2283480)
Method in brief: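 Differentiated human HepaRG cells, plated 48 h then switched to serum-free induction medium, were exposed in duplicate for 48 h to 8 half-log concentrations up to 100 uM in 0.5% DMSO. CASP8 mRNA was quantified by qRT-PCR, normalized to ACTB/GAPDH/POLR2A.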

[5] = read-out: Cytochrome P450 (CYP2B6), CYP2B6 (gene 1555); assay: LTEA_HepaRG_CYP2B6: Life Technologies and Expression Analysis (LTEA) Assay for Cytochrome P450 (CYP2B6) using HepaRG (AID 2283481)
Method in brief: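 HepaRG cells plated 48 h, switched to serum-free induction medium, then dosed 48 h (8 points, half-log from 100 uM, 0.5% DMSO). RNA isolated; CYP2B6 expression measured by qRT-PCR; gain or loss fitted relative to DMSO.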

[6] = read-out: Cytochrome P450 2C19 (Homo sapiens) (UniProt P33261); assay: LTEA_HepaRG_CYP2C19: Life Technologies and Expression Analysis (LTEA) Assay for CYP2C19 using HepaRG (AID 2283482)
Method in brief: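 Transcript levels of CYP2C19 were quantified by qRT-PCR after HepaRG cells were treated for 48 hours with test chemicals up to 100 uM (eight half-log concentrations, 0.5% DMSO vehicle). Gain or loss of signal was fitted relative to DMSO.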

CYP2C9 (gene 1559) = assay: LTEA_HepaRG_CYP2C9: Life Technologies and Expression Analysis (LTEA) Assay for CYP2C9 using HepaRG (AID 2283484)
Method in brief: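 Differentiated human HepaRG cells were exposed 48 h in serum-free induction medium to eight half-log concentrations up to 100 uM in 0.5% DMSO. CYP2C9 mRNA was measured by qRT-PCR, normalized to ACTB, GAPDH and POLR2A, and fitted bidirectionally against DMSO.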

CYP2E1 (gene 1571) = assay: LTEA_HepaRG_CYP2E1: Life Technologies and Expression Analysis (LTEA) Assay for CYP2E1 using HepaRG (AID 2283485)
Method in brief: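 HepaRG cells, plated 48 h, then exposed 48 h in serum-free induction medium to eight half-log concentrations from 100 uM in 0.5% DMSO, duplicate. CYP2E1 mRNA by qRT-PCR, normalized to ACTB/GAPDH/POLR2A; bidirectional fit versus DMSO.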

CYP4A11 (gene 1579) = assay: LTEA_HepaRG_CYP4A11: Life Technologies and Expression Analysis (LTEA) Assay for CYP4A11 using HepaRG (AID 2283486)
Method in brief: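 HepaRG, 48 h chem exposure, 8 conc (100 uM top, half-log), 0.5% DMSO vehicle; qRT-PCR readout, housekeeping-gene normalized; bidirectional curve fit vs DMSO baseline.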

[7] = read-out: Cytochrome P450 3A4 (Homo sapiens) (UniProt P08684); assay: LTEA_HepaRG_CYP3A4: Life Technologies and Expression Analysis (LTEA) Assay for CYP3A4 using HepaRG (AID 2283487)
Method in brief: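 Differentiated HepaRG cells in serum-free induction medium exposed in duplicate for 48 h to 8 half-log concentrations up to 100 uM in 0.5% DMSO. CYP3A4 mRNA measured by qRT-PCR normalized to ACTB, GAPDH and POLR2A; bidirectional fit versus DMSO.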

[8] = read-out: Pro-epidermal growth factor (Homo sapiens) (UniProt P01133); assay: LTEA_HepaRG_EGF: Life Technologies and Expression Analysis (LTEA) Assay for Epidermal growth factor (EGF) using HepaRG (AID 2283489)
Method in brief: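 HepaRG, 48 h dosing, 100 uM top, half-log x8, 0.5% DMSO. Readout: TaqMan qRT-PCR (Fluidigm array), housekeeping-normalized. Gain or loss of signal fit vs DMSO.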

[9] = read-out: Early growth response protein 1 (EGR1) transcription factor, EGR1 (gene 1958); assay: LTEA_HepaRG_EGR1: Life Technologies and Expression Analysis (LTEA) Assay for Early growth response protein 1 (EGR1) transcription factor using HepaRG (AID 2283490)
Method in brief: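 Differentiated human HepaRG cells in serum-free induction medium were exposed in duplicate for 48 h to eight concentrations (top 100 uM, half-log steps) in 0.5% DMSO. EGR1 mRNA was quantified by qRT-PCR, normalized to ACTB, GAPDH and POLR2A, and fitted bidirectionally versus DMSO.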

[10] = read-out: Ezrin (EZR), EZR (gene 7430); assay: LTEA_HepaRG_EZR: Life Technologies and Expression Analysis (LTEA) Assay for Ezrin (EZR) using HepaRG (AID 2283491)
Method in brief: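 Differentiated human HepaRG cells, 48 h after plating, were exposed in serum-free induction medium for 48 hours to eight half-log concentrations up to 100 uM in 0.5% DMSO. EZR mRNA was measured by TaqMan qRT-PCR, normalized to ACTB, GAPDH and POLR2A, and fitted bidirectionally against DMSO.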

[11] = read-out: Cytochrome P450 3A7 (Homo sapiens) (UniProt P24462); assay: LTEA_HepaRG_CYP3A7: Life Technologies and Expression Analysis (LTEA) Assay for CYP3A7 using HepaRG (AID 2283492)
Method in brief: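 Human HepaRG liver cells, 48 h post-plating, switched to serum-free induction medium and exposed in duplicate for 48 h. Dosing: 100 uM top, half-log dilutions, 8 points, 0.5% DMSO vehicle. Read-out: CYP3A7 mRNA, gain or loss fitted against DMSO baseline.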

[12] = read-out: Fatty Acid-Binding Protein 1 (FABP1), FABP1 (gene 2168); assay: LTEA_HepaRG_FABP1: Life Technologies and Expression Analysis (LTEA) Assay for Fatty Acid-Binding Protein 1 (FABP1) using HepaRG (AID 2283494)
Method in brief: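 Differentiated human HepaRG cells were exposed in duplicate for 48 h in serum-free induction medium to 8-point half-log concentration series topping at 100 uM in 0.5% DMSO. FABP1 mRNA measured by TaqMan qRT-PCR, normalized to ACTB/GAPDH/POLR2A; bidirectional fit versus DMSO.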

[13] = read-out: DNA damage-inducible transcript 3 (DDIT3), DDIT3 (gene 1649); assay: LTEA_HepaRG_DDIT3: Life Technologies and Expression Analysis (LTEA) Assay for DNA damage-inducible transcript 3 (DDIT3) using HepaRG (AID 2283488)
Method in brief: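 HepaRG cells, 48 h after plating, exposed 48 h in serum-free induction medium to 8 half-log concentrations up to 100 uM in 0.5% DMSO, in duplicate. DDIT3 mRNA measured by TaqMan qRT-PCR, normalized to ACTB, GAPDH and POLR2A. Fitted bidirectionally against DMSO.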

CYP2C8 (gene 1558) = assay: LTEA_HepaRG_CYP2C8: Life Technologies and Expression Analysis (LTEA) Assay for CYP2C8 using HepaRG (AID 2283483)
Method in brief: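 Differentiated human HepaRG cells were exposed for 48 h in serum-free induction medium to eight half-log concentrations up to 100 uM in 0.5% DMSO, in duplicate. CYP2C8 mRNA was measured by TaqMan qRT-PCR, normalized to ACTB, GAPDH and POLR2A, and fitted bidirectionally against DMSO.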

CYP3A5 (gene 1577) = assay: LTEA_HepaRG_CYP3A5: Life Technologies and Expression Analysis (LTEA) Assay for CYP3A5 using HepaRG (AID 2283493)
Method in brief: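 HepaRG cells, plated 48 h then in serum-free induction medium, dosed in duplicate for 48 h with eight half-log concentrations up to 100 uM in 0.5% DMSO. Gene mRNA by Fluidigm TaqMan qRT-PCR, normalized to ACTB, GAPDH, POLR2A.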

[14] = read-out: Cytochrome P450 4A22 (Homo sapiens) (UniProt Q5TCH4); assay: LTEA_HepaRG_CYP4A22: Life Technologies and Expression Analysis (LTEA) Assay for Cytochrome P450 4A22 (CYP4A22) using HepaRG (AID 2283495)
Method in brief: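 Readout is CYP4A22 transcript induction or loss, quantified by qRT-PCR and normalized to ACTB, GAPDH and POLR2A. Human HepaRG cells receive test chemicals for 48 h at eight half-log concentrations from 100 uM in 0.5% DMSO.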

Measured: AC50

Cytochrome P450 2C19 (Homo sapiens), sequence (P33261 whole entry, looked up): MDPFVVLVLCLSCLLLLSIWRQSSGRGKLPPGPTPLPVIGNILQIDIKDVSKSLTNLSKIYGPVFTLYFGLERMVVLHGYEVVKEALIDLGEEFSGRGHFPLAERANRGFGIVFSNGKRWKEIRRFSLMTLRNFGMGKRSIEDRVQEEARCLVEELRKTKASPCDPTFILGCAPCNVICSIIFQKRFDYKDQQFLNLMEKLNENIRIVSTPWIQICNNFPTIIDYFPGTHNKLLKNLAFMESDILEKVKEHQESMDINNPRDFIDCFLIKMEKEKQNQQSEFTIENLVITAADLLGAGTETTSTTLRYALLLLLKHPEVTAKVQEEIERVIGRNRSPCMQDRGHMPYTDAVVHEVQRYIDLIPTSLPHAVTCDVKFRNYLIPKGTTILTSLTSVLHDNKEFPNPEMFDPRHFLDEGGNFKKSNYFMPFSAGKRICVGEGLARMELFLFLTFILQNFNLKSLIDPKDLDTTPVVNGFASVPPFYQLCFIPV
Cytochrome P450 3A4 (Homo sapiens), sequence (P08684 whole entry, looked up): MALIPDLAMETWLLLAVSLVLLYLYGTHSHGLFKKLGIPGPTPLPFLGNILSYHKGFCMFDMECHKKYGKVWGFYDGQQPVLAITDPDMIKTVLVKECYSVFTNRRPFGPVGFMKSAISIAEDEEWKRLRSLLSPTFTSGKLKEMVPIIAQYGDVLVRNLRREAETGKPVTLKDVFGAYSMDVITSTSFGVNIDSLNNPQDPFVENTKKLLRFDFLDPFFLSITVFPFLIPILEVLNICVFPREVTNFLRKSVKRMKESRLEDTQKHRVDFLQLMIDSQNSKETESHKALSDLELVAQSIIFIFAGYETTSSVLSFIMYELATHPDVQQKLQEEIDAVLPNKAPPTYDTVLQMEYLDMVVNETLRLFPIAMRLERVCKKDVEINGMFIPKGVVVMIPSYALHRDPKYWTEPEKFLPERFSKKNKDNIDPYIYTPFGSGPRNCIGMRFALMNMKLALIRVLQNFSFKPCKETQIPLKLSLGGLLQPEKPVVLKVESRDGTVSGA
Cytochrome P450 3A7 (Homo sapiens), sequence (P24462 whole entry, looked up): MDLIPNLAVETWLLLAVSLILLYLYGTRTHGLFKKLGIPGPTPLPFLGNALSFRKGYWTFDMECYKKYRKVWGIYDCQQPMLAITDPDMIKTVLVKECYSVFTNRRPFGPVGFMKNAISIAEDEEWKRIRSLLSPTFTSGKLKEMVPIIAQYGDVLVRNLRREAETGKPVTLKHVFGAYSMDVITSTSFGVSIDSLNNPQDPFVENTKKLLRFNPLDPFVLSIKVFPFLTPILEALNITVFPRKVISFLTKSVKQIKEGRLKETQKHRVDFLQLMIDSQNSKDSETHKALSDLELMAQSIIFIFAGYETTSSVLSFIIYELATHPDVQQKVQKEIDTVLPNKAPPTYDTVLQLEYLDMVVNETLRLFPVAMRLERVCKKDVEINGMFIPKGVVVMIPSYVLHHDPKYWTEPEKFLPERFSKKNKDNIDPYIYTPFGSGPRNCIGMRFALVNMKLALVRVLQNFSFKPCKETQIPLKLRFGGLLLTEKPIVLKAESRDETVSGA

CCOP(=S)(OCC)OC(Cl)C(Cl)(Cl)Cl (stereo not drawn)
active: [5] 24 µM | [7] 50 µM
not listed: [13] | CYP2C8 (gene 1558) | CYP3A5 (gene 1577) | [14]
inactive: all other assays above

CN(C)C(=O)Nc1cccc(C(F)(F)F)c1
active: [1] 79.3 µM | [3] 42 µM | [5] 2.55 µM | [6] 16 µM | CYP2E1 (gene 1571) 50 µM | [7] 10.4 µM | [11] 7.66 µM
not listed: CYP2C9 (gene 1559) | CYP2C8 (gene 1558) | CYP3A5 (gene 1577) | [14]
inactive: all other assays above

CSc1nnc(C(C)(C)C)c(=O)n1N
active: [5] 14.6 µM | [6] 9.92 µM | CYP2E1 (gene 1571) 23.2 µM
not listed: CYP2C9 (gene 1559) | [14]
inactive: all other assays above

CCCCOC(=O)c1ccccc1C(=O)O
active: [3] 32.8 µM | [5] 10.2 µM | [11] 12.7 µM
not listed: [13]
inactive: all other assays above

CCOP(=S)(OCC)Oc1ccc2c(C)c(Cl)c(=O)oc2c1
active: [3] 4.03 µM | [5] 2.49 µM | [6] 12.6 µM | CYP2E1 (gene 1571) 31.6 µM | CYP4A11 (gene 1579) 50 µM | [12] 24.6 µM | [14] 50 µM
not listed: CYP2C9 (gene 1559) | [7] | [13]
inactive: all other assays above

CCOP(=S)(OCC)Oc1ccc([N+](=O)[O-])cc1
active: [3] 15.1 µM | [5] 0.636 µM | [6] 9.2 µM | CYP2E1 (gene 1571) 7.92 µM | [7] 8.92 µM | [11] 6.02 µM
not listed: [4] | [13] | CYP3A5 (gene 1577) | [14]
inactive: all other assays above

COc1cccc(C(=O)NN(C(=O)c2cc(C)cc(C)c2)C(C)(C)C)c1C
active: [3] 18.7 µM | [5] 1.16 µM | [6] 1.49 µM | CYP2C8 (gene 1558) 3.61 µM | CYP2E1 (gene 1571) 23.5 µM | [7] 1.81 µM | [11] 5.42 µM
not listed: [4] | CYP2C9 (gene 1559) | CYP3A5 (gene 1577) | [14]
inactive: all other assays above
